VDR inh = inhibitors of human vitamin D receptor. Potency, µM, for the others: max response, negative = inhibition, most hits filed as inhibitors. 0.93% of 400,000 active. P11473. VDR-SRC2-3 peptide fluorescence polarization, 2 h. AID 504847; further: on the % scale 0 is the no-effect control and ±100 the full control effect
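Measured by FP: displacement of SRC2-3 coactivator peptide from VDR by library compounds, following a two-hour ambient incubation.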
TrxR1 substrate = substrates of rat thioredoxin reductase 1. purified TrxR1 substrate turnover, NADPH consumption readout. Potency, µM (titrated, usually from 114 µM), for the others: at the top dose activity change, negative = substrate turnover. 0.01% of 390,000 active; further: on the % scale 0 is the no-effect control and ±100 the full control effect; nearly all actives have a fitted effect of over 50% in size
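Rat TrxR1, dispensed at 90 nM, was prereduced with 400 uM NADPH (final) for 5 min at ~22 deg C, then incubated with compound 15 min before 400 uM selenite. A first-read NADPH fluorescence drop versus no-compound background flagged substrates.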
TrxR1 inh = blocks rat thioredoxin reductase 1 | recombinant rTrxR1, NADPH fluorescence consumption, selenite substrate | Potency, µM (top dose mostly 114 µM), inactives show at the highest dose activity change, negative = inhibition, hits mostly inhibitors | 1% of 390,000 active; further: on the % scale 0 is the no-effect control and ±100 the full control effect; nearly all actives have a fitted effect of over 65% in size
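Rat TrxR1 (90 nM in the dispensed reagent) was pre-reduced with 400 uM NADPH for 5 min at room temperature, then incubated with compound for 15 min. After 400 uM selenite was added, NADPH fluorescence (Ex 340/Em 450 nm) was followed for 8 min.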
Vif-A3G inh = blocks the Vif interaction with human APOBEC3G; 0.076% of 410,000 active; AID 602310; Potency, µM (series often up to 46.1 µM), for inactives: at the top dose activity, negative = active, hits mostly inhibitors; Q9HC16; HeLa A3G-eYFP + Vif (tagged APOBEC3G with the HIV-1 protein that degrades it), YFP fluorescence, overnight; further: on the % scale 0 is the no-effect control and ±100 the full control effect; nearly all actives have a fitted effect of over 60% in size
Target sequence (Q9HC16 whole entry, looked up): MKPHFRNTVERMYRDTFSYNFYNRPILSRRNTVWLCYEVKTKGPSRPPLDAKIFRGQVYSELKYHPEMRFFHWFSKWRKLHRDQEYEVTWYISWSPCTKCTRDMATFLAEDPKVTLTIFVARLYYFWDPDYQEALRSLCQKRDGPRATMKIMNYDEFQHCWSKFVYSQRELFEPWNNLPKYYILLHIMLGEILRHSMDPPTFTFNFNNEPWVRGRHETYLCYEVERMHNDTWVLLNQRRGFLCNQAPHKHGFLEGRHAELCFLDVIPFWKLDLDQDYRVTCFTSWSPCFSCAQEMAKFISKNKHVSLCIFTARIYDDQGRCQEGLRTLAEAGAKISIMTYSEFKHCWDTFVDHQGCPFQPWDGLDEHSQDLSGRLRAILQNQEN
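Read-out is eYFP fluorescence (Ex 488/Em 500-530) from Vif-expressing HeLa A3G-eYFP cells; more signal means A3G escaped Vif-mediated degradation. Cells plated overnight, compound pinned in, incubated overnight at 37 deg C.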
Vif-APOBEC3F blk = Vif-A3F binding inhibition | Potency, µM (series often up to 46.1 µM), for the others: top-dose activity, negative = active | AID 602313 | 0.2% of 390,000 active | HeLa A3F-eYFP + Vif (tagged APOBEC3F with the HIV-1 protein that degrades it), YFP fluorescence increase; further: % of control where 0% means no effect; nearly all actives have a fitted effect of over 65% in size
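Fluorescence increase (Ex 488/Em 500-530) after overnight compound treatment at 37 deg C flags inhibition of Vif-driven A3F-eYFP loss in stable HeLa A3F-eYFP/Vif cells seeded overnight beforehand.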
* hit, by the source's call; [ ] = another dose, or the depositor's remark. Shown are actives, neighbours in structure and some others; about 1.8% of the full set was active somewhere. The call rests on the fitted dose curve; in most records, active means well fitted curve in the direction sought with a large enough effect; inconclusive means small, poorly fitted or top-dose-only effect, or another doubt; inactive means no such curve, though single readings can be large; an effect the other way counts as inactive or inconclusive. Potency means the concentration at half of the fitted maximal effect.

Results for Fc1ccc(-c2nc(-c3c[nH]c4ccccc34)cs2)cc1 ?
TrxR1 substrate: 2%[0.0914 µM]; TrxR1 inh: 23%; Vif-A3G inh: -2%

Results for Clc1ccc(-c2csc3ncnc(Sc4nnnn4-c4ccccc4)c23)cc1 ?
TrxR1 substrate: -6%[0.0914 µM]; TrxR1 inh: 4%[0.0914 µM]; Vif-A3G inh: inconclusive

What do the screens show for `COC(=O)N1C(=O)[C@](c2ccccc2)(C(C)C)N1C(=O)OC`?
VDR inh: -10%; TrxR1 substrate: 3%[57.1 µM]; TrxR1 inh: inconclusive; Vif-A3G inh: 1%; Vif-APOBEC3F blk: -5%

How did Cc1ccc(-c2noc(CNC(=O)c3ccc(Br)o3)n2)cc1 do in these assays?
VDR inh: 26%; TrxR1 substrate: 1%; TrxR1 inh: 7%; Vif-A3G inh: 1%; Vif-APOBEC3F blk: 9%

Results for Cc1ccc2c(c1)c1ccc3c(c1n2C)C(=O)C=CC3=O ?
VDR inh: 50µM*; TrxR1 substrate: 3%; TrxR1 inh: 40µM*; Vif-A3G inh: -17%; Vif-APOBEC3F blk: inconclusive

Results for S=C(Nc1cccc(Cl)c1)Nc1cccc2cnccc12 ?
VDR inh: 71µM*; TrxR1 substrate: -9%; TrxR1 inh: 45µM*; Vif-A3G inh: -1%; Vif-APOBEC3F blk: -1%

How did CC(C)(C)c1ccc(C(=O)Nc2onc3c2CCCC3)cc1 do in these assays?
VDR inh: 10%; TrxR1 substrate: -11%; TrxR1 inh: 10%; Vif-A3G inh: 1%; Vif-APOBEC3F blk: 1%

How did CCOC(=O)C1C(=O)C(C(=O)OCC)C(c2cccnc2)NC1c1cccnc1 (centres undefined) do in these assays?
VDR inh: 1%; TrxR1 substrate: 22%[57.1 µM]; TrxR1 inh: 3.2µM*; Vif-A3G inh: 3%; Vif-APOBEC3F blk: 5%

Results for CCOC(=O)C1CCN(Cc2c(O)ccc3ccccc23)CC1 ?
VDR inh: -3%; TrxR1 substrate: 16%; TrxR1 inh: inconclusive; Vif-A3G inh: -1%; Vif-APOBEC3F blk: -3%

How did O=C(c1cnccn1)N1CCC2(CC1)CCN(c1cccc(-c3ccccc3)c1)CC2 do in these assays?
VDR inh: -1%

How did CC(=O)Nc1ccc(N(C(=O)c2cnccn2)C(C(=O)NC2CCCCC2)c2ccc(O)cc2)cc1 (centres undefined) do in these assays?
VDR inh: 9%; TrxR1 substrate: 12%[57.1 µM]; TrxR1 inh: 7.1µM*; Vif-A3G inh: 2%; Vif-APOBEC3F blk: -12%

What do the screens show for `COCCN(C(=O)CSc1nc2ccccc2s1)c1c(N)n(Cc2ccccc2)c(=O)[nH]c1=O`?
VDR inh: 79µM*; TrxR1 substrate: -2%; TrxR1 inh: -23%; Vif-A3G inh: inconclusive; Vif-APOBEC3F blk: -27%

Results for COC(=O)c1ccc(CCc2cc(O)c(Br)cc2O)cc1 ?
VDR inh: -6%; TrxR1 substrate: 0%; TrxR1 inh: 22µM*; Vif-A3G inh: inconclusive; Vif-APOBEC3F blk: -29%

What do the screens show for `Cc1cccc(C(=O)Nc2cc(S(=O)(=O)N3CCOCC3)ccc2N2CCCC2)c1`?
VDR inh: 3%; TrxR1 substrate: -4%; TrxR1 inh: -11%; Vif-A3G inh: 1%; Vif-APOBEC3F blk: 7%

Results for CN(C)c1ccc(N/C=C/C(=O)c2ccccc2)cc1 ?
VDR inh: 79µM*; TrxR1 substrate: 1%; TrxR1 inh: 8%; Vif-A3G inh: -22%; Vif-APOBEC3F blk: inconclusive

Results for COc1ccc(NC(=S)Nc2ccc3nccnc3c2)cc1 ?
VDR inh: -27%; TrxR1 substrate: -15%; TrxR1 inh: 16µM*; Vif-A3G inh: 2%; Vif-APOBEC3F blk: -4%

Results for CCCCN1CCC[C@H]1CNC(=O)c1cc(C#N)c2ccccc2c1OC ?
VDR inh: 5%

Results for COC(=O)c1sccc1NC(=O)c1ccc2c(c1)OCO2 ?
VDR inh: 1%; TrxR1 substrate: 5%; TrxR1 inh: -18%; Vif-A3G inh: 2%; Vif-APOBEC3F blk: 1%

Results for O=C(NCCc1ccccc1Cl)c1ccc(Cn2c(=O)c3cccn3c3cccnc32)cc1 ?
VDR inh: 12%; TrxR1 substrate: 96%; TrxR1 inh: 32%; Vif-A3G inh: inconclusive; Vif-APOBEC3F blk: inconclusive

How did CC(=O)ON(C(C)=O)c1ccc(/C=C2\C=Cc3ccccc32)cc1 do in these assays?
TrxR1 substrate: 0%; TrxR1 inh: -8%; Vif-A3G inh: -3%

How did CC(C)OP(=O)(OC(C)C)C1(O)C(=O)Nc2ccc(Br)cc21 (centres undefined) do in these assays?
VDR inh: -10%; TrxR1 substrate: -1%; TrxR1 inh: 40µM*; Vif-A3G inh: -4%; Vif-APOBEC3F blk: 0%
